# PubChem BioAssay (NCATS)
# Results filed as inconclusive are left out. The source made the active and inactive calls. Unless noted, calls follow the shape of the dose curve; as a rule, active = well fitted curve in the direction sought with a large enough effect; inconclusive = small, poorly fitted or top-dose-only effect, or another doubt; inactive = no such curve, though single readings can be large; an effect the other way counts as inactive or inconclusive.
# What was measured:
# [1] = P-glycoprotein substrates identified in KB-3-1 adenocarcinoma cell line, qHTS therapeutic library screen (AID 1346986); also: nearly all actives have a fitted effect of over 60% in size;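 also: potency is read from the fitted curve at half-maximal effect; potency is for cytotoxicity meaning loss of cell viability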
# In short: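 Viability read by CellTiter-Glo after 72 h compound exposure in dose-response of KB-3-1 and KB-8-5-11 (P-gp-high) cells. Hits needed AC50 < 10 uM, >50% maximum response and curve class -1.1 to -2.4. Cherry-picks retested ± tariquidar, including pcDNA/MDR-19 HEK-293 pair.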
# [2] = Primary qHTS for inhibitors of nuclear receptor binding SET domain protein 2 (NSD2) in an isogenic RCH-ACV NSD2 p.E1099K mutant (9B) (AID 1645876); also: nearly all actives have a fitted effect of over 70% in size; also: potency is read from the fitted curve at half-maximal effect
# [3] = Primary qHTS for inhibitors of nuclear receptor binding SET domain protein 2 (NSD2) in an RCH-ACV wild type WT cells (2C) (AID 1645877); also: nearly all actives have a fitted effect of over 70% in size; also: potency is read from the fitted curve at half-maximal effect
# [4] = molecular target: Catechol O-methyltransferase (Homo sapiens) (UniProt P21964); test: Confirmatory Screen for Target Class Profiling of Small Molecule Inhibitors of Methyltransferases (AID 1745852; calls by dose curve; also: potency is read from the fitted curve at half-maximal effect); details: MTase-Glo luminescence, SAH detection, recombinant enzyme; measured here: COMT max response; stronger effect = lower value
# [5] = molecular target: Guanidinoacetate N-methyltransferase (Homo sapiens) (UniProt Q14353); test: as above; details: activity change, negative = inhibition: at 57.3 µM (top of the series) unless noted
# [6] = molecular target: Nicotinamide N-methyltransferase (Homo sapiens) (UniProt P40261); test: as above; details: MTase-Glo luminescence, SAH detection, recombinant enzyme; measured here: NNMT max response; stronger effect = lower value
# [7] = molecular target: Phenylethanolamine N-methyltransferase (Homo sapiens) (UniProt P11086); test: as above; details: MTase-Glo luminescence, SAH detection, recombinant enzyme; measured here: PNMT max response; stronger effect = lower value
# [8] = molecular target: Calcium and integrin-binding protein 1 (Homo sapiens) (UniProt Q99828); test: Primary qHTS for Identification of Calcium Integrin Binding Protein 1 (CIB1) Competitor (AID 1508620);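 also: GST tagged CIB1 binding a fluorescein labelled alphaIIb integrin peptide tracer; top concentration of the series differs between compounds; % is scaled to controls: 0 for no effect and ±100 for the full control effect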
# In short: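 CIB1-GST (1 uM final) and compound incubated 15 min at room temperature before adding FITC-alphaIIb peptide tracer (100 nM final). Competition for binding read by fluorescence polarization (ex 480, em 540) after another 15 min at room temperature.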
# [9] = molecular target: N-terminal Xaa-Pro-Lys N-methyltransferase 1 (Homo sapiens) (UniProt Q9BV86); test: Confirmatory qHTS for Inhibitors of N-terminal methyltransferase 1 (NTMT1): MTaseGlo Assay (AID 1645874); also: potency is read from the fitted curve at half-maximal effect; nearly all actives have a fitted effect of over 65% in size
# In short: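 Enzyme mix (125 nM NTMT1, 100 uM SAM) + compound, 15 min RT; + 1 uM SPKRIA, 30 min RT, dark; MTase-Glo reagent 30 min, detection solution 30 min; luminescence. % inhibition vs no-enzyme/DMSO controls, 4-parameter Hill fit.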
# [10] = molecular target: Glutathione peroxidase 1 (Homo sapiens) (UniProt P07203); test: Primary qHTS Assay for Inhibitors of Recombinant Selenoprotein Glutathione Peroxidase 1 (GPX1) (AID 1845191); also: nearly all actives have a fitted effect of over 65% in size
# In short: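 NADPH consumption tracked by fluorescence at 340/450 nm between t=0 and t=15 min, room temperature. Final mix: 10 nM GPX1, 100 nM glutathione reductase, 1 mM GSH, 0.5 mM NADPH, 0.5 mM cumene hydroperoxide, 0.01% BSA; 30 min compound–enzyme preincubation.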
# [11] = molecular target: Lysosomal acid glucosylceramidase (Homo sapiens) (UniProt P04062); test: Glucocerebrosidase-p2 (AID 348; in the data active = potency below about 10 µM; also: potency is read from the fitted curve at half-maximal effect); details: purified GBA, blue fluorogenic substrate, 40 min
# In short: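 Normal human glucocerebrosidase (0.2 nM) with blue fluorogenic substrate (80 uM final) in citrate/phosphate pH 5.9 with 10mM sodium taurocholate, 0.01% tween-20; 40 min RT, NaOH/glycine stop; fluorescence Ex 365/Em 440; AC50 from a titration from 0.6 nM upwards.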
# [12] = molecular target: Cytochrome P450 1A2 (Homo sapiens) (UniProt P05177); test: p450-cyp1a2 (AID 410; calls by dose curve; also: potency is read from the fitted curve at half-maximal effect)
# In short: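 Luminescent demethylation readout: Luciferin-ME (100uM, equal to Km) turned over by 20nM CYP1A2 for 60 min at room temperature after NADPH regeneration addition, following 10 min compound preincubation. Normalization used 57 uM furafylline as full inhibition.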
# [13] = NFAT Signaling Pathway (AID 444; active = well fitted curve in either direction with a large enough effect, not every such curve was filed as active;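 also: carbachol stimulus at about its EC50 of 1 µM final; % is scaled to controls: 0 for no effect and ±100 for the full control effect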); details: Jurkat NFAT-bla M1, carbachol, beta-lactamase ratio, 5 h; at 7.69 µM (top of the series)
# In short: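 Read-out: CCF4 FRET ratio (460 nm/530 nm) after 1 h RT dye loading, used for %activity and AC50 from titration series. Cells: Jurkat NFAT-β-lactamase/M1 line, treated with compound plus 1 uM carbachol for 5 h, 37 °C.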
# [14] = Stat Signaling Pathway (AID 446; active = well fitted curve in either direction with a large enough effect, not every such curve was filed as active;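 also: ME-180 cervical cancer cells given 40 pM IL-6 alongside compound; SIE-controlled beta-lactamase reporter measured as 460/530 nm FRET emission ratio; % is scaled to controls: 0 for no effect and ±100 for the full control effect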); details: ME-180 (cervical carcinoma) SIE beta-lactamase reporter, IL-6 stimulated, 5 h; at 7.69 µM (top of the series)
# In short: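 Emission at 460 and 530 nm (excitation 405 nm) reports SIE-controlled beta-lactamase in ME-180 cells. Cells received compound with 40 pM IL-6 for 5 hrs at 37 C; data scaled between 300 pM IL-6 and 125 nM JAK-inhibitor controls.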
# [15] = molecular target: Glucocorticoid receptor (Homo sapiens) (UniProt P04150); test: GR-GFP Redistribution (AID 450;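 active = compounds whose dose series gives a full or clear partial fitted curve of increased nuclear translocation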; also: potency is read from the fitted curve at half-maximal effect); details: U2OS GR-GFP nuclear translocation, laser cytometry, 2 h
# [16] = molecular target: Glucocorticoid receptor (Homo sapiens) (UniProt P04150); test: GR-EFC Redistribution (AID 451; calls by dose curve; also: potency is read from the fitted curve at half-maximal effect); details: CHO-K1 GR-EFC translocation, beta-gal luminescence, 2 h
# In short: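 Translocation of GR-ED fusion to nuclear EA restores b-gal, read by luminescence after 1 h room-temperature detection. Engineered CHO-K1 biosensor cells, 1,000/well, exposed 2 h at 37 C to titrations up to 46 uM final.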
# [17] = molecular target: Mitogen-activated protein kinase 10 (Mus musculus) (UniProt Q61831); test: JNK3 AlphaScreen Assay (AID 530; active = well fitted curve in either direction with a large enough effect, not every such curve was filed as active;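 also: kinase came from lysate of stimulated human HepG2 cells; signal reports phosphorylation of biotinylated GST-cJun 1-79 at Ser73 with 10 µM ATP; % is scaled to controls: 0 for no effect and ±100 for the full control effect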)
# In short: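 qHTS titrations with 15 min compound pre-incubation before adding ATP (10 uM final). Read-out: AlphaScreen of Ser73-phosphorylated biotin-GST-cJun using HepG2 lysate JNK3 activated by IL-1β and TNFα.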
# [18] = molecular target: Cytochrome P450 3A4 (Homo sapiens) (UniProt P08684); test: qHTS Assay for Inhibitors and Substrates of Cytochrome P450 3A4 (AID 884); also: % is scaled to controls: 0 for no effect and ±100 for the full control effect; nearly all actives have a fitted effect of over 50% in size
# In short: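 Luminescent readout of luciferin produced by CYP3A4 (20 nM) dealkylation of Luciferin-PPXE, 25 uM (its KM). NADPH-driven reaction ran 60 min at RT after 10 min compound preincubation; data scaled to 57 uM ketoconazole as 100% inhibition.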
# [19] = molecular target: Cytochrome P450 2C19 (Homo sapiens) (UniProt P33261); test: qHTS Assay for Inhibitors and Substrates of Cytochrome P450 2C19 (AID 899); also: potency is read from the fitted curve at half-maximal effect; nearly all actives have a fitted effect of over 60% in size
# In short: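 Reactions contain 5nM enzyme, 10uM Luciferin-H EGE (KM) and 50mM KPO4; compound preincubates 10 min at 37C, NADPH regeneration starts turnover for 60 min. Luminescence after detection reagent gives activity.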
# [20] = Confirmation and Secondary Assay for Modulators of Hemoglobin Beta Chain Splicing at IVS2 654 locus (AID 910);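 also: HeLa cells stably carrying EGFP split by mutant beta-globin IVS2-654 intron; per-well total GFP intensity by laser scanning cytometry after 2-day treatment; % of control where 0% means no effect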
# In short: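 Readout: per-well total peak green fluorescence (488 nm ex, 500–520 nm em) from objects 5–250 µm, reflecting correct splicing of an EGFP-654 reporter. Compounds were applied for 2 days at 37 °C to overnight-plated HeLa EGFP-654 cells; controls were DMSO and 500 nM IVS2-654 PNA.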
# [21] = Confirmation and Secondary Assay for Modulators of Hemoglobin Beta Chain Splicing at IVS2 705 locus (AID 930);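 also: HeLa cells stably expressing the EGFP-705 splicing reporter; % of control where 0% means no effect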
# In short: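 Restored EGFP fluorescence after 2-day compound exposure reports splicing correction in IVS2-705 EGFP reporter HeLa cells; positive control was 500 nM splice-blocking PNA oligo. Signal measured as well total peak GFP intensity (488 nm excitation).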
# [22] = qHTS Assay for Lipid Storage Modulators (AID 1519; calls by dose curve); details: Drosophila S3 cells, BODIPY lipid droplet/cell ratio, laser cytometry, cells loaded with oleic acid
# In short: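 Cells seeded at 5,000 per well were treated with compounds over a concentration series and loaded with oleic acid (400 uM, as added). Lipid droplet fluorescence (488 nm excitation, 500-530 nm channel) was read by laser-scanning cytometry and normalized to 20 uM Triacsin C.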
# [23] = molecular target: Ubiquitin carboxyl-terminal hydrolase 1 (Homo sapiens) (UniProt O94782); test: Inhibitors of USP1/UAF1: Pilot qHTS (AID 504865);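 also: rhodamine fluorescence freed from ubiquitin-rhodamine substrate followed over time; top concentration of the series differs between compounds; % is scaled to controls: 0 for no effect and ±100 for the full control effect; nearly all actives have a fitted effect of over 35% in size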
# In short: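 1nM USP1/UAF1 + cpd, 15 min RT; start w/ Ub-Rho 150nM final; kinetic FL 480/540 nm, 6 reads q60 s. Buffer 50mM HEPES pH 7.8, 0.5mM EDTA, 1mM TCEP, 0.01% Tween-20, 0.1 mg/ml BSA.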
# [24] = Primary qHTS for small molecule stabilizers of the endoplasmic reticulum resident proteome: Secreted ER Calcium Modulated Protein (SERCaMP) assay (AID 1508630); also: % is scaled to controls: 0 for no effect and ±100 for the full control effect
# In short: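 The SH-SY5Y reporter protocol was run at 3 concentrations up to 38.3 uM (primary) or 11 concentrations (follow-up): 16 h compound, 100 nM thapsigargin for 4 h, then extracellular luciferase luminescence.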
# [25] = qHTS to identify inhibitors of the type 1 interferon - major histocompatibility complex class I in skeletal muscle: primary screen against the NCATS Mechanism Interrogation Plate v5.0 (MIPE) Libary (AID 1347411); also: potency is read from the fitted curve at half-maximal effect; nearly all actives have a fitted effect of over 65% in size
# In short: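 Luminescence from CRISPR HiBit-tagged endogenous HLA-B in human myoblasts reported MHC class I level after 24 h of IFN-beta (4 ng/ml) plus compound. Compounds ran as 11-point 1:3 series, top 46 uM final.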
# [26] = qHTS drug screen for cell cycle checkpoint inhibitors in PARPi-resistant BRCA-mutant ovarian cancer cell lines. (AID 1963452; calls by dose curve); details: PEO1/OlaR viability, CellTiter-Glo luminescence, 96 h, stronger effect = lower value
# In short: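 PEO1, PEO4 and PEO1/OlaR ovarian cancer cells, 600 per well, exposed 96 h at 37C to a dilution series. Viability read by CellTiter-Glo luminescence, normalized to DMSO and empty wells; activity summarized as Z-AUC.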
# [27] = qHTS assay to identify inhibitors of the type 1 interferon - major histocompatibility complex class I in skeletal muscle: Counter screen cell viability and HiBit confirmation (AID 1347412); details: iHSKM muscle cells + IFN-b, HiBiT or CellTiter-Glo, 24 h; HiBiT; also: potency is read from the fitted curve at half-maximal effect; nearly all actives have a fitted effect of over 60% in size
# In short: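 Duplicate plates, pinned identically: one read for HiBiT-tagged endogenous HLA-B luminescence, the other for ATP-content viability via CellTiter Glo. Cells were genome-engineered human myoblasts given 4 ng/ml IFN-b; compounds 12-pt, 1:3 from 46 uM final; 24 hr exposure.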
# Sequence of Glutathione peroxidase 1 (Homo sapiens) (P07203 whole entry, looked up): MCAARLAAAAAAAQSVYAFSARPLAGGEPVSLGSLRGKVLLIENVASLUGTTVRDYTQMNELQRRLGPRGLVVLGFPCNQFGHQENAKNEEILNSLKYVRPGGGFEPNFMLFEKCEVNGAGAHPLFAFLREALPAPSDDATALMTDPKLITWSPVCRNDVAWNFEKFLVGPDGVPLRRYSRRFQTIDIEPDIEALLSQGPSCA
# Sequence of Glucocorticoid receptor (Homo sapiens) (P04150 whole entry, looked up, the tested form may be a part): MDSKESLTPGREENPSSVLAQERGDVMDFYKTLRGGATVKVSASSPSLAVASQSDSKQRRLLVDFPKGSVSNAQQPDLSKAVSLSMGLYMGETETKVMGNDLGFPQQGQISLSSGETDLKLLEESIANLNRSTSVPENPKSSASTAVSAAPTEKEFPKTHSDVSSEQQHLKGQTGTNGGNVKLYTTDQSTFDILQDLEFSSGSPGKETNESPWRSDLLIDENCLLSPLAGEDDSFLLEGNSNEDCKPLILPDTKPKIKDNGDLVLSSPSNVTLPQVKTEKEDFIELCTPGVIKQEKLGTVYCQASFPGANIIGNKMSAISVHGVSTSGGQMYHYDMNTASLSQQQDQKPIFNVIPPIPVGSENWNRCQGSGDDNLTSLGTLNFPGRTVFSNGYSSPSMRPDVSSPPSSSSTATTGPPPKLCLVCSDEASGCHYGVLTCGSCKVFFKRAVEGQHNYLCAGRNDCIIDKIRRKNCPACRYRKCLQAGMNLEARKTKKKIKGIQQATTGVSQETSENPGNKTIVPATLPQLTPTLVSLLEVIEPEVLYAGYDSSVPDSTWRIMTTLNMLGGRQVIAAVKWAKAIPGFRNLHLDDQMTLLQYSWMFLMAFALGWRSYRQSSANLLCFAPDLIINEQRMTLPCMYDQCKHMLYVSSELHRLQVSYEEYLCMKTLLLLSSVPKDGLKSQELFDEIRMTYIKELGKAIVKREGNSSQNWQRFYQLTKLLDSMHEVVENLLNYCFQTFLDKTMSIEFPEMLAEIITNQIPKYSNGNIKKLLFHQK
# Sequence of Nicotinamide N-methyltransferase (Homo sapiens) (P40261 whole entry, looked up): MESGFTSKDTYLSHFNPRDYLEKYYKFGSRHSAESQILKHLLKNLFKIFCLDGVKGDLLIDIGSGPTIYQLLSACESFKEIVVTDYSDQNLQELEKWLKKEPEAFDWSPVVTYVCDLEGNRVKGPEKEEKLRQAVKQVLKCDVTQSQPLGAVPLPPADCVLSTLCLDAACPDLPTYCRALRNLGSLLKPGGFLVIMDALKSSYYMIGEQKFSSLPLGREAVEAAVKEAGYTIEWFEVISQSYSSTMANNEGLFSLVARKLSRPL
# Sequence of Phenylethanolamine N-methyltransferase (Homo sapiens) (P11086 whole entry, looked up): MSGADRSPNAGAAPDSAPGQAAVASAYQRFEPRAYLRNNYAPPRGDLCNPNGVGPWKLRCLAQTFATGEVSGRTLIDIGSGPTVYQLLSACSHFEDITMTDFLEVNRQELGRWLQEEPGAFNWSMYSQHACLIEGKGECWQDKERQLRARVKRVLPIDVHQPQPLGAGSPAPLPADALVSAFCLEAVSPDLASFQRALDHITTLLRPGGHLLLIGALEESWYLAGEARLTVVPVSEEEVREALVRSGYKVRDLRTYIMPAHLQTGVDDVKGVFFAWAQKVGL
# Sequence of Catechol O-methyltransferase (Homo sapiens) (P21964 whole entry, looked up): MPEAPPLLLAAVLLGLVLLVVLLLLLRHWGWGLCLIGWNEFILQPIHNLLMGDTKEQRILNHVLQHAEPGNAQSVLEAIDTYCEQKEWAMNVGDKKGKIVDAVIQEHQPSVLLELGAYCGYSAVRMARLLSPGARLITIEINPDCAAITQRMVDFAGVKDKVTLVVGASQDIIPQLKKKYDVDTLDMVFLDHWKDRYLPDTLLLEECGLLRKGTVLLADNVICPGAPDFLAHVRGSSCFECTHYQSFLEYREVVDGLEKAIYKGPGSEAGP
# Sequence of Ubiquitin carboxyl-terminal hydrolase 1 (Homo sapiens) (O94782 whole entry, looked up): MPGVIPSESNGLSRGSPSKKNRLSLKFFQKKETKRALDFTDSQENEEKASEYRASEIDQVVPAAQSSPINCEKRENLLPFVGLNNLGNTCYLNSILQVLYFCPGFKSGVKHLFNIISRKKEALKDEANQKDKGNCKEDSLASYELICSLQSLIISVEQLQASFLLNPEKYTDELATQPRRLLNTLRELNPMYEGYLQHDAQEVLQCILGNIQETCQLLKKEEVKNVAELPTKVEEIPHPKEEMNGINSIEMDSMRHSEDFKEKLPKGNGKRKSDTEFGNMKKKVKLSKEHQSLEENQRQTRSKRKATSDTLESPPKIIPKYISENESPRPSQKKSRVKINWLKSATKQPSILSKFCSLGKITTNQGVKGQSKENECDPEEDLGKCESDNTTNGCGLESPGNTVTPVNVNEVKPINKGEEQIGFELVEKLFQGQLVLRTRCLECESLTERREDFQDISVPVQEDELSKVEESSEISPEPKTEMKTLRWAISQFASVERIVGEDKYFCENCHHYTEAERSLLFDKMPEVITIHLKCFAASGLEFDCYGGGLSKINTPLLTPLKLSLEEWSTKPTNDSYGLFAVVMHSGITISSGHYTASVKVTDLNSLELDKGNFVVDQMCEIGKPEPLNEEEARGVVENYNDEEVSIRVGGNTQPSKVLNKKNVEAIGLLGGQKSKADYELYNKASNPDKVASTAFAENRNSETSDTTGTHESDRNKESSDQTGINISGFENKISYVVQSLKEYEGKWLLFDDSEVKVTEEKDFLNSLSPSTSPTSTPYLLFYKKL
# Sequence of N-terminal Xaa-Pro-Lys N-methyltransferase 1 (Homo sapiens) (Q9BV86 whole entry, looked up): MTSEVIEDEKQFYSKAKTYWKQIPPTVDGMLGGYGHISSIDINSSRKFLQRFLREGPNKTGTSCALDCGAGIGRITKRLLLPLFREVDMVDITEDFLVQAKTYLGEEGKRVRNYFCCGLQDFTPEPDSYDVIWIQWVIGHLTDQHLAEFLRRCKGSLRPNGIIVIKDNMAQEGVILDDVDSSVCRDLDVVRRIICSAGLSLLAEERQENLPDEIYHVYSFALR
# Sequence of Lysosomal acid glucosylceramidase (Homo sapiens) (P04062 whole entry, looked up): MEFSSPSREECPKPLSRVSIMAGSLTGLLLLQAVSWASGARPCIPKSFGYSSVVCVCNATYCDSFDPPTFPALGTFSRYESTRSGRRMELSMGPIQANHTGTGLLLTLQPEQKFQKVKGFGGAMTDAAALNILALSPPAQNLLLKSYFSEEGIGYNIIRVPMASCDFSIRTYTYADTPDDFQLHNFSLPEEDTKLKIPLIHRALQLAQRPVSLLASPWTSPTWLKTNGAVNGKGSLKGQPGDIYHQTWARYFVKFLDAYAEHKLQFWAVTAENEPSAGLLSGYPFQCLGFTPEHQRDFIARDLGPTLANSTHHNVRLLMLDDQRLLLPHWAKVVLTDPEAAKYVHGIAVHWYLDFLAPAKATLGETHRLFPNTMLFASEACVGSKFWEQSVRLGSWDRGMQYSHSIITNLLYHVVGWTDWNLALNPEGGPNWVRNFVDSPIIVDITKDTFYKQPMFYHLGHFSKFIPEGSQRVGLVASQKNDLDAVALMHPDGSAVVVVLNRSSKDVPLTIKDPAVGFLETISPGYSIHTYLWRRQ
# Sequence of Cytochrome P450 2C19 (Homo sapiens) (P33261 whole entry, looked up): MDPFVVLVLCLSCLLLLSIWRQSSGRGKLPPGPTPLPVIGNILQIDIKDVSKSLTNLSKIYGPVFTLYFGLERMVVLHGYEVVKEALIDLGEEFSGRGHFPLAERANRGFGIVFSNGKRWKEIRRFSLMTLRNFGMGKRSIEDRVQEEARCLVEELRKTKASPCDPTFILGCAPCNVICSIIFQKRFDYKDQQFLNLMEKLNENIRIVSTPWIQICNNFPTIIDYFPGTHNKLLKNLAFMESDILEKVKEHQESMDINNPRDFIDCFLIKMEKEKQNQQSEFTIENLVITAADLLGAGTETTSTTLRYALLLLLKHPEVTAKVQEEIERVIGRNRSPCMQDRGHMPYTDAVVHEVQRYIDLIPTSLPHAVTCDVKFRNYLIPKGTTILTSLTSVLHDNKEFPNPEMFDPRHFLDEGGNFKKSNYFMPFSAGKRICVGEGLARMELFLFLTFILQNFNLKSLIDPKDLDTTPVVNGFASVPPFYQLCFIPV
# Sequence of Cytochrome P450 3A4 (Homo sapiens) (P08684 whole entry, looked up): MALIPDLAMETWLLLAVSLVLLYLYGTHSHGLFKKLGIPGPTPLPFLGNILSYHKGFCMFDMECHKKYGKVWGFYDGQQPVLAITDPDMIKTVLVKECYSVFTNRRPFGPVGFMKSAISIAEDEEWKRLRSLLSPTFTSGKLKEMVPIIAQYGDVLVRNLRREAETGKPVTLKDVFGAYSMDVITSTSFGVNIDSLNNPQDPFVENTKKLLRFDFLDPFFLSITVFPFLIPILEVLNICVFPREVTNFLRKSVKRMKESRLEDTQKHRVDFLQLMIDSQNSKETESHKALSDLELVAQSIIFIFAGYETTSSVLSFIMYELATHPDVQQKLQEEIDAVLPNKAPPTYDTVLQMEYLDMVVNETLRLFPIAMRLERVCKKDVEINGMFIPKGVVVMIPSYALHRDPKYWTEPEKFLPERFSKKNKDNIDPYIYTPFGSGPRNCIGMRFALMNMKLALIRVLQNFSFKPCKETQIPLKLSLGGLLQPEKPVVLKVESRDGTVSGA
# Sequence of Cytochrome P450 1A2 (Homo sapiens) (P05177 whole entry, looked up): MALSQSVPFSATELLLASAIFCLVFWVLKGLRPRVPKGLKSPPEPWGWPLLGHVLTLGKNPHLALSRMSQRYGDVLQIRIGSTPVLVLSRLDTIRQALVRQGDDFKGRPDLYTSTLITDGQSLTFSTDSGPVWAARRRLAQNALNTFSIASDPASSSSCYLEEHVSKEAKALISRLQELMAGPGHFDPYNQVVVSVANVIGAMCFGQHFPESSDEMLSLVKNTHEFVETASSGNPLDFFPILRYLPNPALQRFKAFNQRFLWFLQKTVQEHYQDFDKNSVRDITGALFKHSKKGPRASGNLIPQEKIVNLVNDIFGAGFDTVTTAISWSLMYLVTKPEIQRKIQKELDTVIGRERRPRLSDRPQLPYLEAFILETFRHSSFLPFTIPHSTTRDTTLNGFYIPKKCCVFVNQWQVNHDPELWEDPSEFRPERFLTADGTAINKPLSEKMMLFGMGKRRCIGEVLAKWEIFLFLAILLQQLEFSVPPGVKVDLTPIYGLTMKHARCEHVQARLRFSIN
smiles,measurement,setting,value
Nc1ccc(-c2cnc(N)c(-c3ccc(Cl)cc3)c2)cn1,Potency,[1],inactive
same,Potency,[2],14.6 µM (active)
same,Potency,[3],14.6 µM (active)
same,activity,[4],-71.5%
same,"activity change, negative = inhibition",[5],-1.94%
same,activity,[6],-33.1%
same,activity,[7],-5.01%
CN(Cc1nccs1)c1ncnc2ccc(-c3ccc4c(c3)OCO4)cc12,Potency,[1],inactive
same,outcome,[8],inactive
same,Potency,[9],11.5 µM (active)
same,activity,[4],-82.4%
same,Potency,[5],24.1 µM (active)
same,activity,[6],-71.7%
same,activity,[7],-84.4%
same,Potency,[10],inactive
c1csc(CNc2ncnc3ccc(-c4ccc5c(c4)OCO5)cc23)c1,Potency,[11],> 11.4 µM (inactive)
same,Potency,[12],398 nM (active)
same,"activity change, negative = inhibition",[13],5.05% (inactive)
same,"activity, negative = inhibition",[14],-12.1% (inactive)
same,Potency,[15],> 46 µM (inactive)
same,Potency,[16],> 46 µM (inactive)
same,Potency,[17],inactive
same,Potency,[18],inactive
same,Potency,[19],3.98 µM (active)
same,outcome,[20],inactive
same,outcome,[21],inactive
same,"activity change, negative = inhibition",[22]; at 57.5 µM (top of the series),9.51% (inactive)
same,max response,[22]; measured here: cell count channel max response,14.3%
same,max response,[22]; measured here: lipid channel max response,25.9%
same,Potency,[23],inactive
same,Potency,[1],11.6 µM (active)
same,Potency,[24],inactive
same,Potency,[10],inactive
COc1ccc(CCNCc2ccc(OCc3ccc(Cl)nc3)c(OC)c2)cc1OC,Potency,[1],inactive
same,Potency,[10],inactive
Cc1ccc(Nc2ncc3c(n2)N(C)C(=O)N(c2cc(NC(=O)c4cccc(C(F)(F)F)c4)ccc2C)C3)cn1,Potency,[1],inactive
same,Potency,[25],65.8 nM (active)
same,Potency,[2],0.0332 µM (active)
same,Potency,[3],0.059 µM (active)
same,Potency,[10],inactive
same,Z-AUC,[26],-1.89 (inactive)
same,Z-AUC,[26]; measured here: PEO1 parental Z-AUC,-2.2
same,Z-AUC,[26]; measured here: PEO4 Z-AUC,-1.4
same,Potency,[27],394 nM (active)
Clc1cc(Cl)c2c(c1)N=C1CCCCCN1C2,Potency,[1],inactive
same,Potency,[2],inactive
same,Potency,[3],inactive
same,Potency,[10],inactive
CCCn1cnc2c(NCc3ccc(C)s3)nc(N[C@H](CC)CO)nc21,Potency,[1],inactive
same,Potency,[10],inactive
O=C(/C=C/c1nc2ccccc2[nH]1)c1c(-c2ccccc2)c2cc(Cl)ccc2[nH]c1=O,Potency,[1],7.31 µM (active)
same,Potency,[2],1.16 µM (active)
same,Potency,[3],1.03 µM (active)
same,Potency,[10],inactive
O=C1NC(=NCc2cccs2)S/C1=C/c1ccc2ncccc2c1,Potency,[1],4.11 µM (active)
same,Potency,[2],3.66 µM (active)
same,Potency,[3],2.91 µM (active)
same,Potency,[10],inactive
Nc1ncnc2c1ncn2[C@H]1O[C@H](CO)[C@@H](O)[C@@H]1O,Potency,[1],inactive
same,Potency,[2],39.8 µM (active)
same,Potency,[3],39.8 µM (active)
